# The campaign covered roughly 48,000 compounds. About 13,000 (27%) showed an effect of 50% or more. The list shows a part of the results.
# Tested on: Wolbachia pipientis
# Experiment: Anti-Wolbachia Cell-Based Screen
# Assay type: functional
# Set-up: scale not given: in the data most compounds retested in dose-response had high values
# Settings: 5 µM
row,Structure (SMILES),Percent Effect
1,OC(COCc1ccccc1Cl)CN1CC(n2cccn2)C1 (stereo not given),-11.39%
2,O=C(O)C(F)(F)F.O=C1COC2(CCN(Cc3ccco3)CC2)CN1CCn1cccn1,4.018%
3,COc1ccccc1OC1CN(C(=O)Cc2c(C)nc(C)[nH]c2=O)C1,-23.21%
4,CCn1ncc(-c2nc3c[nH]n(CC)c-3n2)c1C,-16.08%
5,CCc1nc(C2CCCN2C(=O)C2=COCC2)no1 (stereo not given),-4.333%
6,CNc1cncc(C2CCCN2Cc2ccn(C)n2)n1 (stereo not given),90.43%
7,CC(C)(C)c1nnc(CN2CCN(S(C)(=O)=O)CC2)o1,12.09%
8,COc1ccc(Cl)cc1C(C(=O)O)N(C)Cc1ccon1 (stereo not given),-2.698%
9,COc1cc(Cl)ccc1C(=O)NCc1n[nH]c(C)n1,-9.051%
10,O=C(NCCc1ccccc1Cl)NCC1(O)CCSC1 (stereo not given),5.482%
11,CCCn1nc2c(cc1=O)CN(Cc1nc(CCOC)no1)CC2,3.931%
12,Cc1cccc(NC(=O)C2CCCN2C(=O)c2ccco2)c1C (stereo not given),-37.39%
13,CC(=O)N1CCC(c2nccnc2CNC(=O)c2cc[nH]n2)CC1,109.1%
14,CCN1CCN(CCNC(=O)c2sc(C(C)C)nc2C)CC1,114.4%
15,O=C(c1ccc2ncsc2c1)N1CCC(C(=O)O)(n2cccn2)CC1,-48.02%
16,CCOc1ccc(S(=O)(=O)NCCCc2ccc(N(C)C)cc2)cc1F,11.9%
17,CCOc1cc(N2CCN(C(=O)c3ccc(OC)cc3)CC2)nc(C)n1,6.189%
18,COc1ccc(C(C)N2CCC(C(=O)N(C)C)CC2)cc1Cl (stereo not given),13.21%
19,CCN(CC1CN(Cc2ncc[nH]2)CCO1)c1cccnn1 (stereo not given),4.051%
20,Cc1cc(N2CCC(C(=O)O)(n3ccc(C(C)C)n3)CC2)nc(N)n1,-20.6%
21,CCN(CC)CCNC(=O)c1cnc(C(C)(C)C)s1,-7.701%
22,CCSc1cc(C(=O)NCc2ccccc2O)ccn1,-4.116%
23,Cn1c(CN2CCCCCC2)cc(=O)c(O)c1CN1CCCC1,177.4%
24,COc1ccccc1C(=O)NC(c1ccccn1)[C@H]1CC[C@H](CN)CC1 (stereo not given in full),100.4%
25,Cc1n[nH]c(C)c1CCN(C)C(=O)C(c1cccnc1)N1CCOCC1 (stereo not given),1.239%

row,Structure (SMILES),Percent Effect
1,COCCN1CCC(C(=O)N(C)Cc2c[nH]c3ccc(C)cc23)C1 (stereo not given),-13.06%
2,O[C@@H]1CN(c2cnc3ccccc3n2)CC[C@H]1c1ccc2c(c1)OCO2,98.83%
3,CCCS(=O)(=O)NCC1CCOc2ccccc2C1 (stereo not given),-3.198%
4,CCNC(=O)c1cnc(Cc2ccc(F)cc2)s1,-2.208%
5,Cn1nc(C2CN(S(C)(=O)=O)C2)c2nccnc21,134.2%
6,CC(C(=O)NS(=O)(=O)Cc1cc(-c2ccccc2)no1)C1CC1 (stereo not given),-15.76%
7,CN(C)C(=O)c1nc2c(n1C)CCN(Cc1ccccc1)C2,0.7909%
8,O=C(O)c1cc(-c2cccs2)nc2c(Br)cnn12,100.3%
9,Cc1ccnc(C(NC(=O)c2sc(C)nc2C)C2CC2)n1 (stereo not given),-13.48%
10,COc1ccc(OC)c(C(C)NC(=O)Nc2nnc(C)s2)c1 (stereo not given),-19.71%
11,CC[C@@H]1N(Cc2cc(OC)cc(OC)c2)CCC[C@]12CCC(=O)N2C,92.68%
12,O=C(O)[C@@H]1CCN(C(=O)c2ccccn2)[C@@H]1c1ccc(F)cc1,129.5%
13,CC(SCCNS(=O)(=O)c1cnn(C)c1)c1cccc(F)c1 (stereo not given),13.07%
14,CN(C)[C@H]1CCCCN(Cc2cnc(NCc3ccccc3)nc2)C1,-3.217%
15,CC(C)Cc1cc(C(=O)NCC(c2ccc(F)cc2)N(C)C)n(C)n1 (stereo not given),-14.68%
16,Cc1cc(C(=O)NCc2ccccn2)no1,0.7911%
17,Cc1cc2cc(C(=O)N3CC[C@H](O)[C@]4(CCCO4)C3)ccc2o1,1.113%
18,CCSc1ccccc1C(=O)N1CC2(COC(C)(C)OC2)C1,0.7993%
19,O=C(c1ccnnc1)N1C[C@@H](OCc2cccnc2)[C@H]2OCCC[C@H]21,85.61%
20,Cc1sc2nc(CCN)nc(N3CC(N4CCCCC4)C3)c2c1C,3.569%
21,O=C(O)c1cc(S(=O)(=O)Nc2cccc(F)c2F)cc2c1OCCO2,134.3%
22,CN1CCCN(c2nccc(-c3cncnc3C3CCCCC3)n2)CC1,86.07%
23,CCc1ccc(CN(C)c2cc(COC)nc3ccnn23)cc1,-31%
24,Cn1nc(COc2cccnc2)c2c1CCN(c1ncccn1)C2,87.22%
25,Cc1ccnn1CC(=O)N1CCN(C2CCc3ccccc3C2)CC1 (stereo not given),-4.494%

row,Structure (SMILES),Percent Effect
1,CC(C)N(C)Cc1noc2c1CN(C(=O)c1ccsc1)CC2,5.959%
2,Oc1ccc(N2CCN(Cc3cc4c(cc3Br)OCCO4)CC2)cc1,-10.73%
3,CC(C)c1nc(C2CCCN(C(=O)c3ccc4nncn4c3)C2)no1 (stereo not given),123.4%
4,Cc1c[nH]c(CN2CCOC(c3ccc(Cl)cc3)C2)c(C)c1=O (stereo not given),100.9%
5,Cc1c(F)cc(C(=O)O)cc1S(=O)(=O)Nc1ccc(F)c(C#N)c1,122.4%
6,COCCN1CCCC(O)(CN2CCN(c3ccncc3C)CC2)C1=O (stereo not given),-3.963%
7,Cc1ccc(OCC(O)CN(C)CC(=O)NC(C)C)c(C)c1 (stereo not given),0.9379%
8,Cc1cc(-c2cnc(NC3CCCC3)nc2-c2ccco2)on1,111.9%
9,COCCN1C(=O)C2(CCC(C(=O)Nc3ccc(C)cc3)CC2)N=C1C (stereo not given),-12.68%
10,CC1CCN(CCNC(=O)C2CCN(S(N)(=O)=O)CC2)CC1,-8.736%
11,CCN(C)C(=O)c1cc(-c2cn(C(C)C)cn2)n2ccccc12,4.681%
12,COCCN(C)C(=O)Nc1ccc2c(ccn2CC(=O)N(C)C)c1,5.654%
13,CC(=O)Nc1ccc(C(=O)Nc2cnc3n2CCCC3)c(C)c1,-9.74%
14,Cc1ccc(C(=O)N2CCO[C@H]3[C@H](OCCN(C)C)CC[C@@H]32)o1.O=C(O)C(F)(F)F,8.027%
15,Cn1ccnc1C(NCc1csc(Br)c1)c1ccccc1 (stereo not given),-0.294%
16,COc1ccccc1OC1CN(C(=O)Cc2c(C)nc(N)nc2C)C1,-25.47%
17,C1CN(c2nc(C3CC3)ns2)CCS1,2.674%
18,O=C(O)C(F)(F)F.O=C(O)C(F)(F)F.c1cncc(OCC2CC3(CCN(CC4CC4)CC3)CO2)c1 (stereo not given),-1.816%
19,O=C(NCc1cc2n(n1)CCCNC2)c1cn2cc(Cl)ccc2n1,-5.425%
20,Cc1cc(C)n(C2CN(CC(=O)N3CCOCC3)C2)n1,-1.985%
21,Cc1ccccc1C1CCN(CCNC(=O)CS(C)(=O)=O)C1 (stereo not given),-1.802%
22,Cc1cccc(S(=O)(=O)N2CCCc3c(c(=O)n(C)n3C)C2)c1,-4.559%
23,O=C(NCC1OCCc2cn(CC3CC3)nc21)c1ccsc1 (stereo not given),-6.452%
24,Cc1cnn(CC2CCCCN2C(=O)c2ccc3c(c2)COC3)c1 (stereo not given),117.5%
25,COc1ccc2cccc(CC(=O)NCCCc3n[nH]c(C)n3)c2c1,-4.195%

# Source: ChEMBL document CHEMBL3988442, “University of Dundee, Small-Polar-MMV Screening Library” (2021)
